# About 7,900 targets were measured; listed, in parts, are those with a hit and a random draw of the rest. About 0.6% of all pairs of compound and target were hits. A number with no mark means an inactive call.
# Key:
# Test in all cases: log2 fold change, soluble protein after heating vs DMSO (PISA); higher = thermal stabilisation; K562 cells, 10 uM, 30 min; active = over 0.2 and 3.5 SD of the protein, either way, in both replicates (recomputed)
# [1] = compound: CN1CCN(CCOc2cc(OC3CCOCC3)c3c(Nc4c(Cl)ccc5c4OCO5)ncnc3c2)CC1 [saracatinib]
# Outline: (§1)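 K562 cells at 2×10^6 cells/mL were exposed to 10 μM compound for 30 min, then aliquots were heated for 3 min across 48°C-58°C, pooled, and extracted in PBS containing 0.5% NP-40 at 4°C. The supernatant after 21,000xg for 90 min was taken as soluble protein and measured by TMTpro 16plex LC-MS/MS with channel sums equalised. Thermal stability is reported relative to control samples, with values from duplicates. Fold changes are given on a log2 scale.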
# [2] = compound: CN1CCN(c2nc(C3=C(c4c[nH]c5ccccc45)C(=O)NC3=O)c3ccccc3n2)CC1 [sotrastaurin]
# Outline: as §1
# [3] = compound: CN1CCc2c(c3ccccc3n2Cc2ccc(C(=O)NO)cc2)C1 [Tubastatin A]
# Outline: as §1
# [4] = compound: CNC(=O)c1ccc(Nc2ncc(C(F)(F)F)c(NCc3nccnc3N(C)S(C)(=O)=O)n2)cc1 [defactinib]
# Outline: as §1
# [5] = compound: CNc1nc(-c2ccc3c(N)n[nH]c3c2)cc(N2C[C@@H](C(=O)NC3CCCCC3)CC[C@H]2C)n1
# Outline: as §1
# [6] = compound: COC(=O)[C@H](CCSC)NC(=O)C1=C(C=C(C=C1)NC[C@H](CS)N)C2=CC=CC=C2
# Outline: as §1
# [7] = compound: CN1CC[C@H](c2c(O)cc(O)c3c(=O)cc(-c4ccccc4Cl)oc23)[C@H](O)C1 [alvocidib]
# Outline: as §1
# [8] = compound: CNC(=O)C1=CC=CC=C1NC2=NC(=NC=C2Cl)NC3=C(C=C(C=C3)N4CCOCC4)OC
# Outline: as §1
# [9] = compound: CNCc1ccc(-c2[nH]c3cc(F)cc4c3c2CCNC4=O)cc1 [rucaparib]
# Outline: as §1
# [10] = compound: COC(=O)N[C@@H](C)CNc1nccc(-c2cn(C(C)C)nc2-c2cc(Cl)cc(NS(C)(=O)=O)c2F)n1 [encorafenib]
# Outline: as §1
# Chain of UniProt Q14671 (Q14671 whole entry, looked up): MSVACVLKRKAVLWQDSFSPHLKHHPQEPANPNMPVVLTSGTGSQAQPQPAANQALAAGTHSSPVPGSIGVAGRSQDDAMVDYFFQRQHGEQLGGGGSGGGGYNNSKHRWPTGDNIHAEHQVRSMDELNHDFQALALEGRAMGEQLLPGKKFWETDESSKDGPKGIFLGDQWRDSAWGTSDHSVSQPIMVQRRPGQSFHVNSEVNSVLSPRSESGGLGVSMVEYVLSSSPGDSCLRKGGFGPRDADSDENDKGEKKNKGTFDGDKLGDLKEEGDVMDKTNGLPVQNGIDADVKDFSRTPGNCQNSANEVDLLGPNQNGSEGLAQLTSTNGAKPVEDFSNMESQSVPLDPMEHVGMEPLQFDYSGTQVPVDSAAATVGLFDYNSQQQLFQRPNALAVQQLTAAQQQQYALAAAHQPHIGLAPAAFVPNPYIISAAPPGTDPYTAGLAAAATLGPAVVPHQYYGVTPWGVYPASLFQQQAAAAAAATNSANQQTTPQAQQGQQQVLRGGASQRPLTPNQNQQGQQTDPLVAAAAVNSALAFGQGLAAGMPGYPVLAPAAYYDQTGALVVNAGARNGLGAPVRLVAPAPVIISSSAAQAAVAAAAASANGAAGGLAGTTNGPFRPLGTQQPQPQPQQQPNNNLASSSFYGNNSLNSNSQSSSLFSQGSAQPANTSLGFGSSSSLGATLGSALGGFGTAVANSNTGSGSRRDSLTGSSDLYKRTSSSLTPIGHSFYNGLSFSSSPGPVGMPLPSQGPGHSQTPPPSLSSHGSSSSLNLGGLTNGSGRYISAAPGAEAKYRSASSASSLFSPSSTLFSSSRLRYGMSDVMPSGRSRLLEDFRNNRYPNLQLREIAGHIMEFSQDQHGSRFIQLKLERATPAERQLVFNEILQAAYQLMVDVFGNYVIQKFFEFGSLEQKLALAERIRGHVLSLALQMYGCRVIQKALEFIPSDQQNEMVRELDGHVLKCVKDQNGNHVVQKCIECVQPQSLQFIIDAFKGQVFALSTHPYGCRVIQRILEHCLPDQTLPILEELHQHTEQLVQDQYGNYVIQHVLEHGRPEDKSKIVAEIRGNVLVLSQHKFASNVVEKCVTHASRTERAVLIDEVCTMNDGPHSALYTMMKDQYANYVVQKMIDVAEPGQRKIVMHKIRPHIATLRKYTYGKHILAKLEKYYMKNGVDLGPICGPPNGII
# Chain of UniProt Q9UHX1 (Q9UHX1 whole entry, looked up): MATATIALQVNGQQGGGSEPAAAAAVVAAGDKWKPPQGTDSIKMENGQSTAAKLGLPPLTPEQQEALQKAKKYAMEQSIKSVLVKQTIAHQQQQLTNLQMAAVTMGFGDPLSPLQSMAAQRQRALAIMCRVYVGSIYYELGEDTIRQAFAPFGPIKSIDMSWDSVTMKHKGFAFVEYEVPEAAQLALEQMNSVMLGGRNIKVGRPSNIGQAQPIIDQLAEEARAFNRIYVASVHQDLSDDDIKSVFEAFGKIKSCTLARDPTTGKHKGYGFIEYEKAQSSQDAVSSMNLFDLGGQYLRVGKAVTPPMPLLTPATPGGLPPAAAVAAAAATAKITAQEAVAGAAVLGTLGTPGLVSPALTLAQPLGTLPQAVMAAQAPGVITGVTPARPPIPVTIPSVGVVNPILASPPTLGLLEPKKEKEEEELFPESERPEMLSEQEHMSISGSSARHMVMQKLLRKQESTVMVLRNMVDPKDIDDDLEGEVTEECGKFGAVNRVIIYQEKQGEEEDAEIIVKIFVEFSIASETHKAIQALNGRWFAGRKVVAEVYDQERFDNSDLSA
# Chain of UniProt O94913 (O94913 whole entry, looked up): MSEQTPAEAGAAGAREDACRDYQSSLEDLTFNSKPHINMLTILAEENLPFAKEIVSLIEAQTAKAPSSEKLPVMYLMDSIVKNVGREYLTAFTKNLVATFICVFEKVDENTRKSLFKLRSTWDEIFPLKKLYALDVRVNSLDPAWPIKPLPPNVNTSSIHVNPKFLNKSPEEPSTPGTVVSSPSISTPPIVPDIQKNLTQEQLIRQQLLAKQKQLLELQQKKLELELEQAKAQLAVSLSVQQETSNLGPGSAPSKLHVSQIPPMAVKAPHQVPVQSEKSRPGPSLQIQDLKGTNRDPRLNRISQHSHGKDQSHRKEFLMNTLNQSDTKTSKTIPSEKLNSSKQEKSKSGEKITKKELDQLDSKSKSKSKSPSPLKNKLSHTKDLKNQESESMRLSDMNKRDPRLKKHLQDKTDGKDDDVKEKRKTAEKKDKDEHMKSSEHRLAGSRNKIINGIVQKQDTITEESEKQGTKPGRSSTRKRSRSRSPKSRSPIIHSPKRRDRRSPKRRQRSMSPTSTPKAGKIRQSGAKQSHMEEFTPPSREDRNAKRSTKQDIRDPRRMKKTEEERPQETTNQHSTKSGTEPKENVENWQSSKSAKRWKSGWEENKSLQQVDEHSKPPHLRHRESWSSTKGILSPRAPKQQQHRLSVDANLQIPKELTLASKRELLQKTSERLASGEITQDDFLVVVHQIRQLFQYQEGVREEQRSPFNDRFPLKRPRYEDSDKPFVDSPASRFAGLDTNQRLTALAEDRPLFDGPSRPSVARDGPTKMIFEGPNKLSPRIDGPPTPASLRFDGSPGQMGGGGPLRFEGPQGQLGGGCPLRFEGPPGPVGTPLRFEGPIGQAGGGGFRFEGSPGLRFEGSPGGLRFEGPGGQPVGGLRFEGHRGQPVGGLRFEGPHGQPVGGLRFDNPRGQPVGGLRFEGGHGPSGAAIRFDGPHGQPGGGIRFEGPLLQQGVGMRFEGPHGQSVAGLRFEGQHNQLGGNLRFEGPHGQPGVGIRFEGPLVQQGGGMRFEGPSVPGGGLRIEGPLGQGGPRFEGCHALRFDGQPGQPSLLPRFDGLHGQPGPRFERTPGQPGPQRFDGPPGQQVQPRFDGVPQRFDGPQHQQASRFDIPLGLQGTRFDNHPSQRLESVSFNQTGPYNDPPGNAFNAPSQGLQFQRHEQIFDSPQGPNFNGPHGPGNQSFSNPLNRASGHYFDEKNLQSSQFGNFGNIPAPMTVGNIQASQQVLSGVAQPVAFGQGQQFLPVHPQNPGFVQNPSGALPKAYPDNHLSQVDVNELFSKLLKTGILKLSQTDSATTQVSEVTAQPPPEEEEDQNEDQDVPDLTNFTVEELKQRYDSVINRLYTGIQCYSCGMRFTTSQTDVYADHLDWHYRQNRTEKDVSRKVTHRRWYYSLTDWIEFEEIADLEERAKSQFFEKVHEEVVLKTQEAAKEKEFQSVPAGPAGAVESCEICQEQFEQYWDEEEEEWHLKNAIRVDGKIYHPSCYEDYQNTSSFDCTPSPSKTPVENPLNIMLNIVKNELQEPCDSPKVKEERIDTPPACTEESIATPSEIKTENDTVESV
# Chain of UniProt Q9BZL4 (Q9BZL4 whole entry, looked up): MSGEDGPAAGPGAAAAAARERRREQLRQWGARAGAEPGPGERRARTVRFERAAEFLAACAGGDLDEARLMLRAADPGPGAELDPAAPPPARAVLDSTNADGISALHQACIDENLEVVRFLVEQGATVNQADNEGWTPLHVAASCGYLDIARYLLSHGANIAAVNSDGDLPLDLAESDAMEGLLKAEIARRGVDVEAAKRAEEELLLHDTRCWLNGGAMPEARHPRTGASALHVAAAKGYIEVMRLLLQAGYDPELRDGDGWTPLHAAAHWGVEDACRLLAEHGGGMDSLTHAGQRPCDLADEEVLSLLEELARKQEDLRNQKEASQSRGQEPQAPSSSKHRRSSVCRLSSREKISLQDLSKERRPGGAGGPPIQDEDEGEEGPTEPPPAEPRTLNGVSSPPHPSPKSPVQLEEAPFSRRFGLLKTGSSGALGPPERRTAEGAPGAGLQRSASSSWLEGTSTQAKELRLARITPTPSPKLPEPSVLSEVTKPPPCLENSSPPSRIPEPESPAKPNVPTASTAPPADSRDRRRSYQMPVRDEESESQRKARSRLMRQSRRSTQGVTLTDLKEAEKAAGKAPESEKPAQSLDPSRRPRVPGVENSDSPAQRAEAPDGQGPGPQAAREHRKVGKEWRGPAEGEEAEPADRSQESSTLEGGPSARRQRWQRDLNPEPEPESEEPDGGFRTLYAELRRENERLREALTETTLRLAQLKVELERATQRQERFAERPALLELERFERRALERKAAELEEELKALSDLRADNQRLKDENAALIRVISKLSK
# Chain of UniProt Q13362 (Q13362 whole entry, looked up): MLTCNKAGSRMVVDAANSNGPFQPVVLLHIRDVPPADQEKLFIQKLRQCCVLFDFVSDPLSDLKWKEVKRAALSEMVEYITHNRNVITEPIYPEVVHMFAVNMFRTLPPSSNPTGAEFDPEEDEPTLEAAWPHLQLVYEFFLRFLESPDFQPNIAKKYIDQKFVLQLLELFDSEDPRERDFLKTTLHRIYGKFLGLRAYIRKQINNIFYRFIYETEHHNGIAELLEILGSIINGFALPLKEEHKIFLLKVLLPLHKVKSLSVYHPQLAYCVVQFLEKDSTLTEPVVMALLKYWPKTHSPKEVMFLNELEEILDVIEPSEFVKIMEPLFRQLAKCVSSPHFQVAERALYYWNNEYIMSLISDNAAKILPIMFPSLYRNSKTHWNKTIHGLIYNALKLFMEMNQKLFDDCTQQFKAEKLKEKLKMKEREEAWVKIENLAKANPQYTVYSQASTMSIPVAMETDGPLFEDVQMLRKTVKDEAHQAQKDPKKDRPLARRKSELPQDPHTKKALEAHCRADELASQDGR
# Chain of UniProt P60484 (P60484 whole entry, looked up): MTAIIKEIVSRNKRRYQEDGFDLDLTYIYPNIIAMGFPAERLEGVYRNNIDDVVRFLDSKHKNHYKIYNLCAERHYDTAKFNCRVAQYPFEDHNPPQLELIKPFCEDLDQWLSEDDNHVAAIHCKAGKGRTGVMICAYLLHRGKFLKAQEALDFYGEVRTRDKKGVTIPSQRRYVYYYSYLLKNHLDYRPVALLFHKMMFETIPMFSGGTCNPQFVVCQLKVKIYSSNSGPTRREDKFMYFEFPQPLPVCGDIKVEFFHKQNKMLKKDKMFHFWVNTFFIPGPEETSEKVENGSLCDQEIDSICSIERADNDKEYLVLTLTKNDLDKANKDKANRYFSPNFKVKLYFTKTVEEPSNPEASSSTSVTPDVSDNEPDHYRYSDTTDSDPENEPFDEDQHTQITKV
target,measurement,setting,value
PSMC3 (UniProt E9PLG2),log2 fold change,[1],-0.197
same,log2 fold change,[2],0.081
same,log2 fold change,[3],0.079
same,log2 fold change,[4],0.172
same,log2 fold change,[5],-0.252
same,log2 fold change,[6],-0.026
PSMC1 (UniProt G3V4X1),log2 fold change,[7],0.031
same,log2 fold change,[8],-0.011
PTEN isoform 2 (UniProt P60484),log2 fold change,[8],-0.247
same,log2 fold change,[9],-0.108
same,log2 fold change,[10],0.015
PPP2R5C isoform 2 (UniProt Q13362),log2 fold change,[8],-0.017
same,log2 fold change,[9],-0.063
same,log2 fold change,[10],0.003
PPP1R12B isoform 6 (UniProt O60237),log2 fold change,[8],0
PCBP2 (UniProt F8VZX2),log2 fold change,[1],0.009
same,log2 fold change,[7],-0.3
same,log2 fold change,[8],0.06
same,log2 fold change,[5],0.084
PLCL1 (UniProt Q15111),log2 fold change,[2],0.032
same,log2 fold change,[7],0.109
same,log2 fold change,[3],0.166
same,log2 fold change,[8],-0.131
same,log2 fold change,[4],-0.02
same,log2 fold change,[9],0.2
same,log2 fold change,[10],0.018
same,log2 fold change,[6],0.047
POLR2E (UniProt P19388),log2 fold change,[1],-0.077
same,log2 fold change,[7],0.212
same,log2 fold change,[3],-0.009
same,log2 fold change,[8],-0.076
same,log2 fold change,[4],0.216
same,log2 fold change,[9],0.153
same,log2 fold change,[5],0.104
same,log2 fold change,[10],0.025
same,log2 fold change,[6],-0.081
PUF60 isoform 2 (UniProt Q9UHX1),log2 fold change,[1],0.107
same,log2 fold change,[7],-0.306
same,log2 fold change,[3],0.202
same,log2 fold change,[4],-0.165
same,log2 fold change,[5],-0.403
same,log2 fold change,[6],-0.089
PRKD2 (UniProt M0R346),log2 fold change,[2],-0.247
PHRF1 (UniProt Q9P1Y6),log2 fold change,[8],-0.022
PUM1 (UniProt Q14671),log2 fold change,[1],-0.155
same,log2 fold change,[7],-0.083
same,log2 fold change,[3],0
same,log2 fold change,[8],-0.348
same,log2 fold change,[5],-0.232
PPP1R12C (UniProt Q9BZL4),log2 fold change,[1],-0.115
same,log2 fold change,[2],-0.157
same,log2 fold change,[3],0.014
same,log2 fold change,[8],0.113
same,log2 fold change,[4],-0.205
same,log2 fold change,[9],0.184
same,log2 fold change,[5],-0.164
same,log2 fold change,[10],-0.013
same,log2 fold change,[6],0.035
PSMA3 (UniProt H0YJ03),log2 fold change,[1],-0.185
same,log2 fold change,[7],0.073
same,log2 fold change,[3],0.314
same,log2 fold change,[4],-0.023
same,log2 fold change,[9],0.151
same,log2 fold change,[5],0.067
same,log2 fold change,[10],-0.142
same,log2 fold change,[6],0.087
PCF11 (UniProt O94913),log2 fold change,[7],0.027
same,log2 fold change,[4],-0.059
same,log2 fold change,[9],-0.995 (active)
same,log2 fold change,[10],-0.06
same,log2 fold change,[6],0.095

# Source: the supplement of paper PMC10849652
